Screening data from PubChem BioAssay.
TSG101-PTAP inh: qHTS Assay for Iinhibitors of HIV-1 Budding by Blocking the Interaction of PTAP/TSG101. 340,000 tested, under 10 active. Potency, µM (highest dose often 115 µM), inactives show top-dose activity change, negative = inhibition, actives largely listed as inhibitors. AID 493005, 2010. Fluorescence polarization, FITC-PTAP peptide / Tsg101 binding; active = well fitted inhibition curve with a large enough effect in the main read-out, with a control signal flat, not every such curve was filed as active; inconclusive = small, poorly fitted or top-dose-only effect, or effect the other way, or a change in a side signal; inactive = no such curve, though single readings can be large or run the other way; also: % of control where 0% means no effect
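Fluorescence anisotropy tracks displacement of a FITC-tagged PTAP peptide (50 nM) from the Tsg101 binding domain (10 uM), following a 20 min room-temperature incubation at pH 7.5.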
USP2a block: qHTS Assay for Inhibitors of Ubiquitin-specific Protease USP2a Using CHOP2 as the Reporter; USP2 core, Ub-CHOP2 coupled fluorogenic reporter, 485/531; actives 0.01% (n = 330,000); Ubiquitin carboxyl-terminal hydrolase 2 (Homo sapiens), O75604; Potency, µM (titrated, usually from 38.3 µM), inactives show at the top dose activity change, negative = inhibition, most hits filed as inhibitors; AID 463254, 2010;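 also: plate controls were DMSO wells for no effect and full inhibition by NEM control for full effect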
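Cell-free coupled assay: 10nM USP2 core preincubated 30min RT with compound in Tris-HCl pH 8.0/CaCl2/CHAPS buffer, then 25nM Ub-CHOP2 and 25nM reporter substrate; fluorescence (Ex 485/Em 531) read after 60min RT, normalized to NEM inhibition, concentration-response curves fitted.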
Eya2 phos inh: qHTS Assay for Inhibitors of the Phosphatase Activity of Eya2. Protein phosphatase EYA2 (Homo sapiens), O00167. recombinant Eya2, OMFP fluorescence dephosphorylation (OMFP is methylfluorescein phosphate). Potency, µM (titrated, usually from 76.9 µM), inactives show top-dose activity, negative = inhibition, hits mostly inhibitors. actives 0.006% (n = 330,000); also: % is scaled to controls: 0 for no effect and ±100 for the full control effect
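Eya2 protein (added as 0.2 uM solution) was preincubated with compound for 10 min at ambient temperature in 50 mM HEPES pH 7.5, 50 mM NaCl, 5 uM MgCl2, 0.05% BSA, 1 mM DTT. OMFP (added at 50 uM) then reacted 10 min; fluorescence read at 485/525 nm.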
12-LOX inh: Primary qHTS assay for inhibitors of human arachidonate 12S-lipoxygenase (ALOX12): Round 2; Polyunsaturated fatty acid lipoxygenase ALOX12 (Homo sapiens), P18054; actives 1.1% (n = 580,000); purified 12hLO, xylenol orange hydroperoxide absorbance; Potency, µM (doses to about 108 µM), for the others: at the top dose activity change, negative = inhibition, hits mostly inhibitors; also: % is scaled to controls: 0 for no effect and ±100 for the full control effect
Target sequence (P18054 whole entry, looked up): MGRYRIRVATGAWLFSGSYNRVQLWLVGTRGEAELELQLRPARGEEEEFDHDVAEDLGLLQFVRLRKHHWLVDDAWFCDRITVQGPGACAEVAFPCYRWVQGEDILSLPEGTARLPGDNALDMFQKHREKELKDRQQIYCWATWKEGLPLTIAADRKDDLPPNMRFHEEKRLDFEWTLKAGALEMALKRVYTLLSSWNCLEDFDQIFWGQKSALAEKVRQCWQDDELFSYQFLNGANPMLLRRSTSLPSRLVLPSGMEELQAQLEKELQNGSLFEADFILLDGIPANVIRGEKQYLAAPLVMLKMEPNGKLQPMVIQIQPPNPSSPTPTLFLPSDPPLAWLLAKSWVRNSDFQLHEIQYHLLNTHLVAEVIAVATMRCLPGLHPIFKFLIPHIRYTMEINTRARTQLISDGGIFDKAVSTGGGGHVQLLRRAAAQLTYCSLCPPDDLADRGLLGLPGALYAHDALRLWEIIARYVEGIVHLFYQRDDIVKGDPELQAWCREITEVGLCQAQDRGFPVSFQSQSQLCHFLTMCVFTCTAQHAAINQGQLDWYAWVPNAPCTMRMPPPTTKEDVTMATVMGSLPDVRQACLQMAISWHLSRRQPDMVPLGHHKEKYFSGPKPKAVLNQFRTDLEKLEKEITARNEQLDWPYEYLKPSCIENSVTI
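Purified human 12hLO (150 nM final) in 25 mM Hepes, 0.01% Triton X-100, pH 7.0 was preincubated 15 min at room temperature with compound. Then 40 uM arachidonic acid was added, 30 min. Hydroperoxide was read by Fe-XO absorbance ratio 573/405 nm.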
* marks the source's active call; other numbers are inactive results; ! = not active in a repeat; [ ] = dose if it differs, or a comment. Sampled rows, rich in hits. Any-hit rate of the full collection: about 1.1%. Unless noted, calls follow the shape of the dose curve; as a rule, active = well fitted curve in the direction sought with a large enough effect; inconclusive = small, poorly fitted or top-dose-only effect, or another doubt; inactive = no such curve, though single readings can be large; an effect the other way counts as inactive or inconclusive. Potency is read from the fitted curve at half-maximal effect.

Screening Oc1ccc(-c2csc(Nc3ccc4c(c3)OCO4)n2)c(O)c1 returned TSG101-PTAP inh -2.0% and 12-LOX inh 31.6µM*.
For c1csc(CNc2nc(-c3ccoc3)nc3ccccc23)c1 the results were 12-LOX inh 10µM*.
Screening COc1ccc(CN2C(=O)COC[C@@H]2[C@H](O)c2ccc(NC(=O)c3ccc(C(C)(C)C)cc3)cc2)cc1 returned 12-LOX inh -19.5%.
`S=C(NCc1ccc(Cl)cc1)Nc1ccc(Nc2ccccc2)cc1` gave 12-LOX inh 17.8µM*.
CCOC(=O)C1(C)/C(=N/Nc2ccc(Cl)cc2)C(=O)C(=O)N1c1ccccc1 (stereo unspecified) was read as TSG101-PTAP inh 2.4%, USP2a block 1.8%, Eya2 phos inh -12.6% and 12-LOX inh inconclusive.
`COc1cc(Nc2cc3c(cn2)cc(-c2cnn(C)c2)n3Cc2ccccc2)cc(OC)c1OC` gave 12-LOX inh -19.8%.
Screening Cc1ccc2nc(N3C(=O)C(O)=C(C(=O)c4ccc(C)o4)C3c3ccco3)sc2c1 (stereo unspecified) returned TSG101-PTAP inh -7.9%, USP2a block 0.1%, Eya2 phos inh -11.8% and 12-LOX inh 0.562µM*.
COc1cccc(-n2cc(CN(C)Cc3cn(-c4ccccc4)nn3)cn2)c1 was read as 12-LOX inh 37.7%.
Screening CC1(C)Cc2c(ccc3ccccc23)/C(=C/C#N)N1 returned TSG101-PTAP inh -9.9%, USP2a block 2.3%, Eya2 phos inh 3.0% and 12-LOX inh 39.8µM*.
For Cc1ccc(N=c2ssnc2Cl)cc1 the results were TSG101-PTAP inh -0.1%, USP2a block 2.4%, Eya2 phos inh 7.7% and 12-LOX inh 1.58µM*.
Cc1ccc(-c2cc(C(=O)NC3CC3)c3ccccc3n2)o1 was read as 12-LOX inh 12.6µM*.
Screening Fc1ccc(-c2csc(Nc3ccccn3)n2)c(F)c1 returned TSG101-PTAP inh -0.7%, USP2a block 0.4%, Eya2 phos inh -24.3% and 12-LOX inh -59.5%.
Screening CN(C)c1ccc2nnc(-c3cc(C(=O)Nc4cccc(Cl)c4)ccn3)n2n1 returned 12-LOX inh 12.9%[176 µM].
c1ccn2cc(-c3ccc4c(c3)OCO4)cc2c1 was read as TSG101-PTAP inh -0.3%, USP2a block -4.7%, Eya2 phos inh 7.1% and 12-LOX inh inconclusive.
`CCCN(C)c1nccnc1OC1CCN(C(=O)CC(C)C)C1` (stereo unspecified) gave 12-LOX inh 46.7%.
Screening Cc1cccc2cc3c(N)c(C(=O)N4CCOCC4)sc3nc12 returned TSG101-PTAP inh 0.4%, USP2a block -1.2%, Eya2 phos inh 10.4% and 12-LOX inh 25.1µM*.
For Cc1nnc(N=c2ssnc2Cl)o1 the results were TSG101-PTAP inh -6.9%, USP2a block -1.0%, Eya2 phos inh 22.6% and 12-LOX inh 3.16µM*.
`C[N+](C)(C)CCCC#CC#CCCC[N+](C)(C)C` gave 12-LOX inh 39.8µM*.
COc1ccc(NC(=O)N2CCCC(Cc3noc(-c4cnccn4)n3)C2)cc1 (stereo unspecified) was read as 12-LOX inh 21.1%.
Screening CC1CCC(NC(=O)CN2CCC(c3nc4ccccc4o3)CC2)CC1 (stereo unspecified) returned 12-LOX inh 5.3%.
`COc1ccc(-n2sc3ccc(F)cc3c2=O)cc1` gave USP2a block -0.3%, Eya2 phos inh 3.3% and 12-LOX inh 1.12µM*.
CCCC(=O)N1Cc2ccccc2CC2(CCCCN2CC2CCOCC2)C1 (stereo unspecified) was read as 12-LOX inh 7.0%[6.33 µM].
Screening CCc1nc(NC(CC)CO)c(C#N)c2c1CCCC2 (stereo unspecified) returned 12-LOX inh 26.3%.
Screening CCn1c(SCc2cccc(C(F)(F)F)c2)nnc1-c1ccco1 returned TSG101-PTAP inh -5.1%, USP2a block 0.3%, Eya2 phos inh 1.8% and 12-LOX inh 50.1µM*.
Cc1ccccc1C(=O)N1CCC(C(=O)Nc2ccc(S(=O)(=O)N3CCOCC3)cc2)CC1 was read as TSG101-PTAP inh -4.1%, USP2a block 1.7%, Eya2 phos inh 9.8% and 12-LOX inh -3.7%.
Screening COc1ccc(OC)c(C2CC(=O)N3CN(c4cccc(Cl)c4C)CSC3=C2C#N)c1 (stereo unspecified) returned TSG101-PTAP inh -5.0%, USP2a block -2.0%, Eya2 phos inh -19.6% and 12-LOX inh 11.2µM*.
For O=C(O)Cc1cccc(OCCCN(Cc2cccc(C(F)(F)F)c2Cl)CC(c2ccccc2)c2ccccc2)c1 the results were 12-LOX inh 24.3µM*!.
`COc1ccc(C(C)NC(=O)Cn2c(C)cc3nc4n(c(=O)c32)CCCC4)cc1` (stereo unspecified) gave 12-LOX inh 50.1µM*.
COc1ccc2c(c1)C(n1c(C)ccc1C)C(=O)N2C (stereo unspecified) was read as 12-LOX inh 11.2µM*.
`COC(=O)[C@@H]1Cc2c([nH]c3ccccc23)[C@H]2C[C@@H](NCCCn3ccnc3)C[C@@H](c3ccccc3)N21` gave 12-LOX inh 23.0%.
Screening CC1=C/C(=N\NC(=S)NCCc2ccccc2)CC(C)(C)C1 returned TSG101-PTAP inh -0.9%, USP2a block -1.4%, Eya2 phos inh 3.2% and 12-LOX inh 4.47µM*.
Screening OC[C@@H]1O[C@H](CNCc2ccc(F)cc2)[C@H](N2CCOCC2)[C@@H]1O returned 12-LOX inh 28.2µM*.
For CC(C)(C)c1ccc(O)c(O)c1 the results were TSG101-PTAP inh 1.6%, USP2a block 0.1%, Eya2 phos inh 18.4% and 12-LOX inh 35.5µM*.
COc1ccc(/C=C(\C#N)C(=O)Nc2ccccc2C(=O)O)cc1OC(=O)c1ccccc1Cl was read as 12-LOX inh 39.8µM*.
For O=C(O)c1ccc(Cl)cc1Nc1nc2cc(Cl)ccc2o1 the results were TSG101-PTAP inh -7.8%, USP2a block -8.0%, Eya2 phos inh 4.4% and 12-LOX inh 8.91µM*.
For O=C(O)CCCCCCCCCC(=O)O the results were 12-LOX inh -1.0%[176 µM].
For CCN1CCN(C(=O)/C=C/c2c(F)cccc2Cl)CC1 the results were TSG101-PTAP inh -1.7%, USP2a block 1.7%, Eya2 phos inh -1.2% and 12-LOX inh inconclusive.
